Paper PMC7819943, “Rice protein-binding microarrays: a tool to detect cis-acting elements near promoter regions in rice”
Over roughly 39,000 sequences, “fluorescence intensity (a.u.)” has its median near 4,300; the highest 2% begin near 39,000. The entries come from a sample that favours the highest values as a whole.

Molecular target: T1, OsSMF1 (Oryza sativa, UniProt Q6ZLB0 1-436)
T1 sequence: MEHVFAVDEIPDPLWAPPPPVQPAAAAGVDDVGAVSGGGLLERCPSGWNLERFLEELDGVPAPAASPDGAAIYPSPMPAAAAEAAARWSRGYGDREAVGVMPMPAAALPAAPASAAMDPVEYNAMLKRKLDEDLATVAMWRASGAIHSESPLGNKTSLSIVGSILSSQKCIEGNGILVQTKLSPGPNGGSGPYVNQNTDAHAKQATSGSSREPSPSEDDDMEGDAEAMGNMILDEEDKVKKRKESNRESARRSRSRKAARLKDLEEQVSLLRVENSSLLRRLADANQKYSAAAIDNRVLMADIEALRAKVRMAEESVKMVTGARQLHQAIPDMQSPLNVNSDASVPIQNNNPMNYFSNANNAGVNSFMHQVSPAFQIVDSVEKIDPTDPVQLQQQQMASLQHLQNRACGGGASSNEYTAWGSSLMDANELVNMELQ
Test: protein-binding microarray (RPBM); PBS, 2% BSA, 51.3 ng/ul salmon testes DNA, 50 uM zinc acetate, 200 nM TF, 25 C, 1 h; high values mean tight binding
Conditions: protein: recombinant; tags: N-terminal polyhistidine and DsRed monomer fusion (pET32a); chain copies: 2; label: CyDye5-dUTP incorporated in the synthesized complementary strand; 3' TTTTT single-stranded linker to array surface; dsDNA, one strand shown
In short: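 An Axon 4000B scanner gave the binding signal as per-feature fluorescence intensity in arbitrary units. This followed washing of a custom Agilent array that had been incubated for 1 h at 25 °C with 200 nM protein in PBS, 2% BSA, salmon testes DNA and 50 µM zinc acetate. The proteins were transcription factors fused at the N-terminus to polyhistidine and DsRed, expressed in E. coli BL21-CodonPlus and purified on Ni–NTA.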

Question: “TGGCGCCTCTCACCGCCACGTCGCCGCCGGCGAGGTGAAACGGAGTCACCTAGTGCAG” was tested. Which binding signal did it give?
Answer: The binding signal was 20800 fluorescence intensity (a.u.).

Question: How did the binding signal turn out when “GAGTTACCACGAGATGACACGTAGGATAAAGAGCTTTGAACGGAGTCACCTAGTGCAG” was run?
Answer: The binding signal was 8600 fluorescence intensity (a.u.).

Question: With “TTTAATTGTTCTGCGATTACGGTAGAAATAGATCGGGCTTCGGAGTCACCTAGTGCAG” as the sequence, how does the binding signal read?
Answer: Its binding signal is 3210 fluorescence intensity (a.u.).

Question: “GCGCAGGCAACCACCCCACCCTTCTTCTCGAAACCTCTTCCGGAGTCACCTAGTGCAG” was tested. Which binding signal did it give?
Answer: Its binding signal is 3290 fluorescence intensity (a.u.).

Question: “TTATTGGTGGATGCCTCTGAGTCGGATGTGGGTCGTACAACGGAGTCACCTAGTGCAG” was tested. Which binding signal did it give?
Answer: The binding signal was 3660 fluorescence intensity (a.u.).

Question: How did the binding signal turn out when “GAATAGTAACAATTAGTTTTGTGAATTTTGTGAAATACGCCGGAGTCACCTAGTGCAG” was run?
Answer: Its binding signal is 52300 fluorescence intensity (a.u.).

Question: For “GAACGGTCAAATAGCCGTTAGTGCCACGTGGCGCCTTCCCCGGAGTCACCTAGTGCAG”, which binding signal is on record?
Answer: Its binding signal is 25100 fluorescence intensity (a.u.).

Question: With “CCACCGCCGCCACACAGTCCGCTTCGGTTCCCCGTTTCCGCGGAGTCACCTAGTGCAG” as the sequence, how does the binding signal read?
Answer: The binding signal was 65500 fluorescence intensity (a.u.).

Question: For “TTCAGATGTACAATTTTGCTGGATTACTAGTAGTTTTCTTCGGAGTCACCTAGTGCAG”, which binding signal is on record?
Answer: The binding signal was 17600 fluorescence intensity (a.u.).

Question: “TTCCATTTCTTCCCCTCGCCAAGGCGAGGCCGCGAGAGGGCGGAGTCACCTAGTGCAG” was tested. Which binding signal did it give?
Answer: Its binding signal is 9040 fluorescence intensity (a.u.).

Question: With “TTGTAGAAGTTGAATTTGGTTTTACATATTTGTGGAGTGACGGAGTCACCTAGTGCAG” as the sequence, how does the binding signal read?
Answer: Its binding signal is 61600 fluorescence intensity (a.u.).

Question: How did the binding signal turn out when “GGAGTAGATATTATCACTAGCTAGTCACACGGACACAGTGCGGAGTCACCTAGTGCAG” was run?
Answer: Its binding signal is 4900 fluorescence intensity (a.u.).

Question: Which binding signal does the source give for “GCATTATATTAGTAGGTCGTGTATTATATTAGTAGGTACTCGGAGTCACCTAGTGCAG” here?
Answer: The binding signal was 4260 fluorescence intensity (a.u.).

Question: For “TGTCGGTACTTTCATACGTCATCTATGTATGAGTCGGTTTCGGAGTCACCTAGTGCAG”, which binding signal is on record?
Answer: Its binding signal is 10600 fluorescence intensity (a.u.).

Question: “TAACCATGTAATTCCTCTGAAAATCCACAGATGAACTAGCCGGAGTCACCTAGTGCAG” was tested. Which binding signal did it give?
Answer: The binding signal was 3360 fluorescence intensity (a.u.).

Question: With “AATGTAGGCACCATACCATGACTGTTTTCACACATTGTACCGGAGTCACCTAGTGCAG” as the sequence, how does the binding signal read?
Answer: Its binding signal is 3580 fluorescence intensity (a.u.).

Question: How did the binding signal turn out when “GGGTGAGTGTGTGTTGTGCGTTGTGAGTGTGTATGTGTTTCGGAGTCACCTAGTGCAG” was run?
Answer: The binding signal was 3730 fluorescence intensity (a.u.).

Question: Which binding signal does the source give for “CGCCATGGGCGAGGCGGTGAAGGGGCCAGTGGTGGTGACGCGGAGTCACCTAGTGCAG” here?
Answer: The binding signal was 4250 fluorescence intensity (a.u.).

Question: “AATCGATTCGAAATCCACACCGCTACTACGGCTAATTACGCGGAGTCACCTAGTGCAG” was tested. Which binding signal did it give?
Answer: The binding signal was 3870 fluorescence intensity (a.u.).

Question: For “ATTGTACACAACAAATTGAAATTTTCAATTCAACTTTTAACGGAGTCACCTAGTGCAG”, which binding signal is on record?
Answer: Its binding signal is 43200 fluorescence intensity (a.u.).

Question: How did the binding signal turn out when “TTTCTGCGCTACGTGCTCGCCATGTCGTCCTCGTCACAAACGGAGTCACCTAGTGCAG” was run?
Answer: The binding signal was 5120 fluorescence intensity (a.u.).

Question: For “TGGATATTTTCTACCCCTGGACCCAGCTGTCAGATCCAACCGGAGTCACCTAGTGCAG”, which binding signal is on record?
Answer: Its binding signal is 3250 fluorescence intensity (a.u.).

Question: For “CGACCTGAGGTTGGCGGTCGGCATGACGTCACGGGTGGGACGGAGTCACCTAGTGCAG”, which binding signal is on record?
Answer: Its binding signal is 24200 fluorescence intensity (a.u.).

Question: “GTTGTCAGTTGGATAGAACCAGTCCAGGAACGTGTGGCCCCGGAGTCACCTAGTGCAG” was tested. Which binding signal did it give?
Answer: Its binding signal is 3240 fluorescence intensity (a.u.).

Question: For “CGACCGACCCTCGCCCGCCCACCGCCGTCACTCTCGTCTGCGGAGTCACCTAGTGCAG”, which binding signal is on record?
Answer: Its binding signal is 3920 fluorescence intensity (a.u.).

Question: For “TGGGGCCGTGAGGCCACGTGCCCGGCATGCCACGGTGGAGCGGAGTCACCTAGTGCAG”, which binding signal is on record?
Answer: The binding signal was 10000 fluorescence intensity (a.u.).

Question: How did the binding signal turn out when “TCGAAGAAGCCCTTTATTTCTCTTTTCGATACTCACACAACGGAGTCACCTAGTGCAG” was run?
Answer: The binding signal was 3260 fluorescence intensity (a.u.).

Question: Which binding signal does the source give for “TGCACACCCAGGTTGAAGACGACAATGACGAGCTCGGGCGCGGAGTCACCTAGTGCAG” here?
Answer: The binding signal was 3330 fluorescence intensity (a.u.).

Question: For “GCCTAACCCTAACCCTAGCCGCCACCGCTCAACCGCCTCCCGGAGTCACCTAGTGCAG”, which binding signal is on record?
Answer: The binding signal was 65100 fluorescence intensity (a.u.).

Question: For “TTTTCTATCACATCGTTTTAATTTCAATCAAACTTCCAATCGGAGTCACCTAGTGCAG”, which binding signal is on record?
Answer: Its binding signal is 45300 fluorescence intensity (a.u.).

Question: With “CTTCAGTTATGTTAATTACATGTCATTTGTTTTGTTACAACGGAGTCACCTAGTGCAG” as the sequence, how does the binding signal read?
Answer: The binding signal was 4920 fluorescence intensity (a.u.).

Question: Which binding signal does the source give for “ATAAAATTTTATGATATATAGATAATAATTTTACTTGCAACGGAGTCACCTAGTGCAG” here?
Answer: Its binding signal is 4550 fluorescence intensity (a.u.).

Question: “GCCAGGTGGGCTGGCGCTGAGTGTCCCACGGTCAGCGCCACGGAGTCACCTAGTGCAG” was tested. Which binding signal did it give?
Answer: The binding signal was 4010 fluorescence intensity (a.u.).

Question: For “AAACATCATATCAAATCTTTGGACATAGGTATAGAATATTCGGAGTCACCTAGTGCAG”, which binding signal is on record?
Answer: The binding signal was 8890 fluorescence intensity (a.u.).

Question: How did the binding signal turn out when “TTTCTTAACTCGACACGCAATGTATTGTTATTTACGATTCCGGAGTCACCTAGTGCAG” was run?
Answer: The binding signal was 3740 fluorescence intensity (a.u.).

Question: How did the binding signal turn out when “GCTGCACGGCCGCGGCGTGGCGCTGACGGCGACGGTGAGGCGGAGTCACCTAGTGCAG” was run?
Answer: The binding signal was 5740 fluorescence intensity (a.u.).

Question: With “TGGTGTGTAATTTGTGCAAATTCTAAGCAAATGCAAATTGCGGAGTCACCTAGTGCAG” as the sequence, how does the binding signal read?
Answer: The binding signal was 17200 fluorescence intensity (a.u.).

Question: Which binding signal does the source give for “CGAATCTTTTGAGCCTAATTAATCTATCATTAGCACATGTCGGAGTCACCTAGTGCAG” here?
Answer: The binding signal was 3170 fluorescence intensity (a.u.).

Question: For “TTGAGCAGCCTCCCTTCCCCGGCGAGCAGCCCCGCCGCCGCGGAGTCACCTAGTGCAG”, which binding signal is on record?
Answer: Its binding signal is 3720 fluorescence intensity (a.u.).

Question: “ATATATACTCCAAGCTCGGTGAGCCAGCATCACCACCAACCGGAGTCACCTAGTGCAG” was tested. Which binding signal did it give?
Answer: The binding signal was 3220 fluorescence intensity (a.u.).

Question: “GAATTGCCACGTAGGCGCCACGTCATATGAAGACCGAGTCCGGAGTCACCTAGTGCAG” was tested. Which binding signal did it give?
Answer: The binding signal was 45500 fluorescence intensity (a.u.).

Question: For “ATTGAAGCCTATTTATTGGTAATACGTAATCTAGATTTGACGGAGTCACCTAGTGCAG”, which binding signal is on record?
Answer: Its binding signal is 3700 fluorescence intensity (a.u.).
